# Source: PubChem BioAssay (NCI)
# This is part of a sample that, as a whole, favours compounds with a hit. Of some 79,000 tested, about 15% had one in any assay. A number with no mark means an inactive call. Active and inactive are the calls of the source. Cut-off read from the data, not from the text of the source: active = growth inhibition above about 70%; inactive = the rest.
# Tests used:
# [1] = NCI Yeast Anticancer Drug Screen. Data for the rad52 strain (AID 147);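 note: 0% = growth of vehicle-treated control cultures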; conditions: S. cerevisiae rad52 mutant growth inhibition, hits give high values
# Procedure, shortened: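 Compounds are applied to a genetically defined yeast strain lacking normal DNA damage repair, and inhibition of growth is expressed relative to cultures given vehicle only.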
# [2] = NCI Yeast Anticancer Drug Screen. Data for the wt1 strain (AID 149);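 note: 0% = growth of vehicle-treated wt1 cultures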; conditions: S. cerevisiae wt1 strain (SPY 50644) growth inhibition, hits give high values
# Procedure, shortened: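 wt1 yeast, compound-treated; % growth inhibition vs vehicle control.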
# [3] = NCI Yeast Anticancer Drug Screen. Data for the rad50EPP+ strain (AID 151);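 note: 0% = growth of vehicle-treated control cultures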; conditions: S. cerevisiae rad50 mutant strain, hits give high values
# Procedure, shortened: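 Compounds were applied to the rad50EPP+ yeast strain, which bears a defined DNA repair alteration, and growth inhibition was determined relative to vehicle-treated cultures.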
# [4] = NCI Yeast Anticancer Drug Screen. Data for the mgt1 strain (AID 153); conditions: S. cerevisiae mgt1 mutant growth inhibition, hits give high values
# Procedure, shortened: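 Strain: mgt1 yeast, one of a set carrying defined DNA damage repair or cell cycle control alterations. Compound-treated growth compared with vehicle.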
# [5] = NCI Yeast Anticancer Drug Screen. Data for the rad50 strain (AID 155);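 note: 0% = growth of vehicle-only cultures of the same strain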; conditions: S. cerevisiae rad50 strain growth inhibition, hits give high values
# Procedure, shortened: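 Genetically altered yeast (DNA repair pathway); compound treatment; growth inhibition vs vehicle ctrl.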
# [6] = NCI Yeast Anticancer Drug Screen. Data for the mec2-1 strain (AID 157); conditions: S. cerevisiae mec2-1 strain, hits give high values
# Procedure, shortened: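 Strain: mec2-1 (DNA repair/cell cycle alteration). Compound exposure, then growth measured; inhibition expressed relative to vehicle.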
# [7] = NCI Yeast Anticancer Drug Screen. Data for the rad14 strain (AID 159);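 note: 0% = growth of vehicle-treated control cultures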; conditions: S. cerevisiae rad14 strain growth inhibition, hits give high values
# Procedure, shortened: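 Test compounds were applied to a repair-deficient yeast strain. Its growth was then compared with that of cultures given vehicle alone, and inhibition was expressed relative to those controls.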
# [8] = NCI Yeast Anticancer Drug Screen. Data for the sgs1 mgt1 strain (AID 161);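 note: 0% = growth of cultures given vehicle only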; conditions: S. cerevisiae sgs1 mgt1 strain, hits give high values
# Procedure, shortened: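 Genetically altered yeast, compound exposure, growth inhibition relative to vehicle.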
# [9] = NCI Yeast Anticancer Drug Screen. Data for the CLN2oe strain (AID 163);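 note: 0% = growth of vehicle-only control cultures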; conditions: S. cerevisiae CLN2oe strain, hits give high values
# Procedure, shortened: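 Growth of a genetically modified yeast strain is measured after compound exposure and compared with cultures given vehicle alone.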
# [10] = NCI Yeast Anticancer Drug Screen. Data for the cln2 rad14 strain (AID 165);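 note: 0% = growth equal to vehicle treated cultures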; conditions: S. cerevisiae cln2 rad14 strain, hits give high values
# Procedure, shortened: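 Compounds are applied to the cln2 rad14 yeast strain, and growth is then compared with that of vehicle-treated cultures to give inhibition.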
# [11] = NCI Yeast Anticancer Drug Screen. Data for the bub3 strain (AID 167); conditions: S. cerevisiae bub3 mutant strain, hits give high values
# Procedure, shortened: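 Yeast carrying a defined mutation is treated with each compound, and growth is compared with that of vehicle-exposed cells to give inhibition.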
# [12] = NCI Yeast Anticancer Drug Screen. Data for the wt2 strain (AID 169);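 note: 0% = growth of vehicle-treated yeast cultures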; conditions: S. cerevisiae wt2 strain growth inhibition, hits give high values
# Procedure, shortened: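 This strain belongs to a panel of yeast strains with defined genetic alterations in DNA damage repair or cell cycle control. Compounds are applied, and growth inhibition is measured against vehicle-treated cultures.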
# [13] = NCI Yeast Anticancer Drug Screen. Data for the mlh1 strain (AID 171);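 note: 0% = growth of vehicle-treated control cultures of the same strain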; conditions: S. cerevisiae mlh1 strain growth inhibition, hits give high values
# Procedure, shortened: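 Growth of the mutant yeast strain after compound exposure, expressed as inhibition relative to vehicle-only controls.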
# [14] = NCI Yeast Anticancer Drug Screen. Data for the sgs1 strain (AID 173);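 note: 0% = growth of vehicle-only control cultures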; conditions: S. cerevisiae sgs1 mutant, hits give high values
# Procedure, shortened: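 Growth of a yeast strain bearing a defined genetic alteration is measured after compound treatment. Inhibition is expressed relative to vehicle-only controls.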
# [15] = NCI Yeast Anticancer Drug Screen. Data for the mlh1 rad18 strain (AID 175); conditions: S. cerevisiae mlh1 rad18 strain growth inhibition, hits give high values
# Procedure, shortened: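 Read-out is yeast growth inhibition, calculated against vehicle-only controls. The compound was applied to a strain engineered with DNA damage repair alterations.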
# [16] = NCI Yeast Anticancer Drug Screen. Data for the rad18 strain (AID 177); conditions: S. cerevisiae rad18 mutant growth inhibition, hits give high values
# Procedure, shortened: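 Growth of the mutant yeast strain after compound exposure, normalised to vehicle-only cultures.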
# [17] = at 5.0 µM (retest, dose inferred, filed as 0.5)
# [18] = at 50.0 µM (retest, dose inferred, filed as 5.0)
smiles,measurement,setting,value
CC(/C=C/c1ccc(Cl)cc1)=N\NC(=S)NCC(C)C,growth inhibition,[1]; at 1.2 µM,-1%
same,growth inhibition,[1]; at 3.7 µM,-4%
same,growth inhibition,[1]; at 11.0 µM,4%
same,growth inhibition,[1]; at 33.0 µM,5%
same,growth inhibition,[1]; at 100.0 µM,33%
same,growth inhibition,[2]; at 1.2 µM,-2%
same,growth inhibition,[2]; at 3.7 µM,-5%
same,growth inhibition,[2]; at 11.0 µM,1%
same,growth inhibition,[2]; at 33.0 µM,-1%
same,growth inhibition,[2]; at 100.0 µM,21%
same,growth inhibition,[3]; at 1.2 µM,-3%
same,growth inhibition,[3]; at 3.7 µM,-5%
same,growth inhibition,[3]; at 11.0 µM,10%
same,growth inhibition,[3]; at 33.0 µM,12%
same,growth inhibition,[3]; at 100.0 µM,28%
same,growth inhibition,[4]; at 1.2 µM,-6%
same,growth inhibition,[4]; at 3.7 µM,-2%
same,growth inhibition,[4]; at 11.0 µM,-4%
same,growth inhibition,[4]; at 33.0 µM,8%
same,growth inhibition,[4]; at 100.0 µM,35%
same,growth inhibition,[5]; at 1.2 µM,-1%
same,growth inhibition,[5]; at 3.7 µM,1%
same,growth inhibition,[5]; [17],1%
same,growth inhibition,[5]; at 11.0 µM,4%
same,growth inhibition,[5]; at 33.0 µM,11%
same,growth inhibition,[5]; [18],42%
same,growth inhibition,[5]; at 50.0 µM,39.8%
same,growth inhibition,[5]; at 100.0 µM,34%
same,growth inhibition,[6]; at 1.2 µM,-2%
same,growth inhibition,[6]; at 3.7 µM,-3%
same,growth inhibition,[6]; [17],-9%
same,growth inhibition,[6]; at 11.0 µM,-4%
same,growth inhibition,[6]; at 33.0 µM,-1%
same,growth inhibition,[6]; [18],7%
same,growth inhibition,[6]; at 50.0 µM,66.7%
same,growth inhibition,[6]; at 100.0 µM,30%
same,growth inhibition,[7]; at 1.2 µM,1%
same,growth inhibition,[7]; at 3.7 µM,-1%
same,growth inhibition,[7]; at 11.0 µM,-2%
same,growth inhibition,[7]; at 33.0 µM,5%
same,growth inhibition,[7]; at 100.0 µM,24%
same,growth inhibition,[8]; [17],46%
same,growth inhibition,[8]; [18],72% (active)
same,growth inhibition,[8]; at 50.0 µM,77.8% (active)
same,growth inhibition,[9]; at 1.2 µM,0%
same,growth inhibition,[9]; at 3.7 µM,-8%
same,growth inhibition,[9]; at 11.0 µM,-8%
same,growth inhibition,[9]; at 33.0 µM,5%
same,growth inhibition,[9]; at 100.0 µM,28%
same,growth inhibition,[10]; [17],3%
same,growth inhibition,[10]; [18],37%
same,growth inhibition,[10]; at 50.0 µM,17.6%
same,growth inhibition,[11]; at 1.2 µM,-1%
same,growth inhibition,[11]; at 3.7 µM,-1%
same,growth inhibition,[11]; [17],27%
same,growth inhibition,[11]; at 11.0 µM,-6%
same,growth inhibition,[11]; at 33.0 µM,5%
same,growth inhibition,[11]; [18],68%
same,growth inhibition,[11]; at 50.0 µM,85.4% (active)
same,growth inhibition,[11]; at 100.0 µM,37%
same,growth inhibition,[12]; at 1.2 µM,-7%
same,growth inhibition,[12]; at 3.7 µM,-5%
same,growth inhibition,[12]; at 11.0 µM,-12%
same,growth inhibition,[12]; at 33.0 µM,-2%
same,growth inhibition,[12]; at 100.0 µM,24%
same,growth inhibition,[13]; at 1.2 µM,-3%
same,growth inhibition,[13]; at 3.7 µM,-5%
same,growth inhibition,[13]; at 11.0 µM,-3%
same,growth inhibition,[13]; at 33.0 µM,7%
same,growth inhibition,[13]; at 100.0 µM,36%
same,growth inhibition,[14]; at 1.2 µM,-13%
same,growth inhibition,[14]; at 3.7 µM,-8%
same,growth inhibition,[14]; at 11.0 µM,-6%
same,growth inhibition,[14]; at 33.0 µM,7%
same,growth inhibition,[14]; at 100.0 µM,34%
same,growth inhibition,[15]; [17],32%
same,growth inhibition,[15]; [18],64%
same,growth inhibition,[15]; at 50.0 µM,77.3% (active)
same,growth inhibition,[16]; at 1.2 µM,-7%
same,growth inhibition,[16]; at 3.7 µM,-4%
same,growth inhibition,[16]; at 11.0 µM,-1%
same,growth inhibition,[16]; at 33.0 µM,3%
same,growth inhibition,[16]; at 100.0 µM,32%
